What all share (test): DAPPL (digital affinity profiling via proximity ligation, sequencing); 10 mM Tris-HCl pH 7.5, 50 mM NaCl, 1 mM DTT, 4% glycerol, room temperature, 30 min; GST-TFs on glutathione beads, 16-mer random dsDNA library, 0.1% formaldehyde crosslink after washing; high values mean tight binding
Holding throughout (conditions): protein: recombinant; tags: N-terminal GST; dsDNA, one strand shown

One assay addresses T1, FLI1 (Homo sapiens, UniProt Q01543 1-452).
T1 sequence: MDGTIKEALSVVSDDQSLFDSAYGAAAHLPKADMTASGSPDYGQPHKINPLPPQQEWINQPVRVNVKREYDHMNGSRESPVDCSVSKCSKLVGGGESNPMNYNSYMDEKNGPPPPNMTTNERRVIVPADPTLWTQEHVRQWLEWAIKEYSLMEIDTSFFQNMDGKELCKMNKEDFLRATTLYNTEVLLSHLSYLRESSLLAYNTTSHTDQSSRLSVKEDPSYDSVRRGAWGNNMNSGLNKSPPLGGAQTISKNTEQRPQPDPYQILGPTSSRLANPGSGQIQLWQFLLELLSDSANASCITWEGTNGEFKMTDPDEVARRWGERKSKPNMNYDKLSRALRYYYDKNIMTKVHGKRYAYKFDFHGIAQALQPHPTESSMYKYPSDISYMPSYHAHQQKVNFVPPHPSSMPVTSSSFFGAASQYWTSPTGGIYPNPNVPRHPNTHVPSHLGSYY
The method, boiled down:
(§1)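 Binding signal is each hexamer's read frequency for a factor divided by its frequency in the tag-only sample. The factors were GST-fused human transcription factors from yeast, captured on glutathione beads, DNA-barcoded and pooled with that sample. Pools were incubated with 200 nmole of a random double-stranded 16-mer DNA library in Tris/NaCl/DTT/glycerol buffer at room temperature for 30 min, then washed, crosslinked with 0.1% formaldehyde, proximity-ligated with BsaI/T4 ligase (1 h, 37 °C), PCR-amplified and sequenced on an Illumina NextSeq500.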

The target in the next assay is T2, ELK1 (Homo sapiens, UniProt P19419 1-428).
T2 sequence: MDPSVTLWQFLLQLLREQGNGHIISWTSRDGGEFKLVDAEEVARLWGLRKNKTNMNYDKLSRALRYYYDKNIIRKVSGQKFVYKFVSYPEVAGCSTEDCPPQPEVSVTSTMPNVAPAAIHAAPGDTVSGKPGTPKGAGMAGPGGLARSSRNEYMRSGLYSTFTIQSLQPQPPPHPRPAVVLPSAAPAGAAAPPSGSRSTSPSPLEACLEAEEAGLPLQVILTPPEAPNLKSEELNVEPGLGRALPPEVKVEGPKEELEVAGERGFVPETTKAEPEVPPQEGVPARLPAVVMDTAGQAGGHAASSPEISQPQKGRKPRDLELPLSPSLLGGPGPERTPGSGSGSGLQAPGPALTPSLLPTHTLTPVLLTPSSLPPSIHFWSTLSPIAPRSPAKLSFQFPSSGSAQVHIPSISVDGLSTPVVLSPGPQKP
The method in brief: as §1

In another assay the target is T3, GABPA (Homo sapiens, UniProt Q06546 1-454).
T3 sequence: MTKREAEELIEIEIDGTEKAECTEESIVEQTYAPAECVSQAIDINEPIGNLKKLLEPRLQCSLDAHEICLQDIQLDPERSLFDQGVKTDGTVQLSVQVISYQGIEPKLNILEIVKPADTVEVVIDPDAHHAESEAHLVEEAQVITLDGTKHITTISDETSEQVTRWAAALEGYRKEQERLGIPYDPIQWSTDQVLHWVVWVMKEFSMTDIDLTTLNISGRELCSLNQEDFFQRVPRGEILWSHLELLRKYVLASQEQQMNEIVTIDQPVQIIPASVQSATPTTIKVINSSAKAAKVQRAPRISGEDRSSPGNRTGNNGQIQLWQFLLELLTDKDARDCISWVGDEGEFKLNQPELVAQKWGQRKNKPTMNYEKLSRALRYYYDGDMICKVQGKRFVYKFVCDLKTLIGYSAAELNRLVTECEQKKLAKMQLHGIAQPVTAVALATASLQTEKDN
The method, boiled down:
as §1

For a further assay, the target named is T4, ERG (Homo sapiens, UniProt P11308 1-479).
T4 sequence: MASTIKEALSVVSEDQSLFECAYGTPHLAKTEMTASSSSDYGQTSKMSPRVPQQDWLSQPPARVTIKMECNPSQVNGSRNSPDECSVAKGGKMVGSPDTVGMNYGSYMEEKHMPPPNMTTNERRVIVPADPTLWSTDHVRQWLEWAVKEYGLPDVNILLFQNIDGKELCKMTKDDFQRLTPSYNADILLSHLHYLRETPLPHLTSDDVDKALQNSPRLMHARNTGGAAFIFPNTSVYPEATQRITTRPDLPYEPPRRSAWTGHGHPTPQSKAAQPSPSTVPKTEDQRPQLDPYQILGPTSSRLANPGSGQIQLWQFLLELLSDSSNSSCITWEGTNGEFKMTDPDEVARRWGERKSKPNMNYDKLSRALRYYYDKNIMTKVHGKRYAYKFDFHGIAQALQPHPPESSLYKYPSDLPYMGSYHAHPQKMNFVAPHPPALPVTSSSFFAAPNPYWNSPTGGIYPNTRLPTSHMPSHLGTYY
The method in brief:
as §1

Another assay addresses ELF1 (Homo sapiens, UniProt P32519 1-619). The method, boiled down: as §1
For a further assay, the target named is T5, EHF (Homo sapiens, UniProt Q9NZC4 1-300).
T5 sequence: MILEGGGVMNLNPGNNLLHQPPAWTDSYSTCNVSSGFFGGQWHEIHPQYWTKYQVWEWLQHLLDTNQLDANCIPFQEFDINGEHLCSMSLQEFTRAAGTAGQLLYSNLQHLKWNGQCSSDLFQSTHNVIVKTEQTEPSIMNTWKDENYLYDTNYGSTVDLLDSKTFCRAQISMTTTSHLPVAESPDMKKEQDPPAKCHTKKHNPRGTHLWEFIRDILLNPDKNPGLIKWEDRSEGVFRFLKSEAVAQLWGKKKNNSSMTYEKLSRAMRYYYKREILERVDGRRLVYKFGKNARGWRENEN
The method in brief: as §1

Another assay addresses SPI1 (Homo sapiens, UniProt P17947 1-270). The method in brief:
as §1

The next assay has as its target SPIB (Homo sapiens, UniProt Q01892 1-262). The method, boiled down: as §1
The next assay deals with T6, ELK3 (Homo sapiens, UniProt P41970 1-407).
T6 sequence: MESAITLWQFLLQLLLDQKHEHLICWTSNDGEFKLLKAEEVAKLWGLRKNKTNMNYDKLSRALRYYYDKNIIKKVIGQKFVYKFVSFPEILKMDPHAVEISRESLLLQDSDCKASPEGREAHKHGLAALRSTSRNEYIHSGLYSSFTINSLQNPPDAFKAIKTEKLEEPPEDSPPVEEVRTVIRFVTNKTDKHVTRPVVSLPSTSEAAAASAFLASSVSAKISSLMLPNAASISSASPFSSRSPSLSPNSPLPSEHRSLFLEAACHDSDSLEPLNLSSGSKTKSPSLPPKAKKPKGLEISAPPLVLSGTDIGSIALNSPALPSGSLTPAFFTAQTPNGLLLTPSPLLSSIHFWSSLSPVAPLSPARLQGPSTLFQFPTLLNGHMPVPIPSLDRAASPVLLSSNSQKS
The method, boiled down:
as §1

In PMC7862700, “An all-to-all approach to the identification of sequence-specific readers for epigenetic DNA modifications on cytosine” one finds binding signal data, which are given here for seven sequences.

Sequence of SPIB (Q01892 whole entry): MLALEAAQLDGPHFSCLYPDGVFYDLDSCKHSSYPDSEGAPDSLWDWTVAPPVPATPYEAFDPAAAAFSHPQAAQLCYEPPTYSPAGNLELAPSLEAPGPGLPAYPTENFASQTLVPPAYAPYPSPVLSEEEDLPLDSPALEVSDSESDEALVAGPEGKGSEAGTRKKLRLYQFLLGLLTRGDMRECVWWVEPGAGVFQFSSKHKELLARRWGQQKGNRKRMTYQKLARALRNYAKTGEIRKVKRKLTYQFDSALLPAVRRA
Sequence of ELF1 (P32519 whole entry): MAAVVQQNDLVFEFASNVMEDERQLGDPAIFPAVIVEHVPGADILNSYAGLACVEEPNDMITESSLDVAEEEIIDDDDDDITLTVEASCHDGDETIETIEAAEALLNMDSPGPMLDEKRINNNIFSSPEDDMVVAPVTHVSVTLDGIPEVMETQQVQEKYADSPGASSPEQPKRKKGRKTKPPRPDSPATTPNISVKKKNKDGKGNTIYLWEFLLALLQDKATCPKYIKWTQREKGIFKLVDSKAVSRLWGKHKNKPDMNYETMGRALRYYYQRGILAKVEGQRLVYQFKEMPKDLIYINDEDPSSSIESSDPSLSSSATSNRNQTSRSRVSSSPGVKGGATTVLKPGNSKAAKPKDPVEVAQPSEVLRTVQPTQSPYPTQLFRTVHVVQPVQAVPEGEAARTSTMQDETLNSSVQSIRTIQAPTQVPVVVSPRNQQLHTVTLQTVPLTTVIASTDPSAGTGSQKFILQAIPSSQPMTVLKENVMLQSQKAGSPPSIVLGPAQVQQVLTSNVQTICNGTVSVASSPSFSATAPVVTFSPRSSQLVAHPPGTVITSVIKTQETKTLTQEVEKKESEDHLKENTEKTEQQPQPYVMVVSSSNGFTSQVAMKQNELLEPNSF

With GAAATC, the binding signal in the assay with FLI1 is 1.38 fold enrichment (6-mer frequency, TF over GST control); with ELK1, 1.47 fold enrichment (6-mer frequency, TF over GST control); with GABPA, 1.34 fold enrichment (6-mer frequency, TF over GST control); in the assay with ERG, 1.65 fold enrichment (6-mer frequency, TF over GST control); with ELF1, 1.36 fold enrichment (6-mer frequency, TF over GST control); with EHF, 1.53 fold enrichment (6-mer frequency, TF over GST control). The binding signal in the assay with SPI1 was 1.4 fold enrichment (6-mer frequency, TF over GST control); with SPIB, 1.55 fold enrichment (6-mer frequency, TF over GST control); with ELK3 it was 1.42 fold enrichment (6-mer frequency, TF over GST control).

Turning to CTTAAT, the binding signal with FLI1 was 1.37 fold enrichment (6-mer frequency, TF over GST control); with ELK1 it was 1.2 fold enrichment (6-mer frequency, TF over GST control); with GABPA, 1.34 fold enrichment (6-mer frequency, TF over GST control); with ERG, 1.13 fold enrichment (6-mer frequency, TF over GST control); in the assay with ELF1, 1.26 fold enrichment (6-mer frequency, TF over GST control); in the assay with EHF it was 1.24 fold enrichment (6-mer frequency, TF over GST control). Moreover, the binding signal was 1.31 fold enrichment (6-mer frequency, TF over GST control) with SPI1; 1.3 fold enrichment (6-mer frequency, TF over GST control) in the assay with SPIB; 1.47 fold enrichment (6-mer frequency, TF over GST control) in the assay with ELK3.

In the case of ACTAGC, the binding signal with FLI1 was 1.23 fold enrichment (6-mer frequency, TF over GST control); in the assay with ELK1, 1.18 fold enrichment (6-mer frequency, TF over GST control); in the assay with GABPA, 1.26 fold enrichment (6-mer frequency, TF over GST control); with ERG, 1.21 fold enrichment (6-mer frequency, TF over GST control); in the assay with ELF1, 1.15 fold enrichment (6-mer frequency, TF over GST control); with EHF, 1.11 fold enrichment (6-mer frequency, TF over GST control). The binding signal is 1.28 fold enrichment (6-mer frequency, TF over GST control) with SPI1; 1.22 fold enrichment (6-mer frequency, TF over GST control) with SPIB; 1.1 fold enrichment (6-mer frequency, TF over GST control) with ELK3.

As to CTTCTG, the binding signal was 1.48 fold enrichment (6-mer frequency, TF over GST control) with FLI1; 1.34 fold enrichment (6-mer frequency, TF over GST control) with ELK1; 1.26 fold enrichment (6-mer frequency, TF over GST control) with GABPA; 1.3 fold enrichment (6-mer frequency, TF over GST control) with ERG; 1.34 fold enrichment (6-mer frequency, TF over GST control) in the assay with ELF1; 1.27 fold enrichment (6-mer frequency, TF over GST control) in the assay with EHF. Also, the binding signal with SPI1 is 1.36 fold enrichment (6-mer frequency, TF over GST control); with SPIB it was 1.32 fold enrichment (6-mer frequency, TF over GST control); with ELK3 it was 1.4 fold enrichment (6-mer frequency, TF over GST control).

For TTATGG, the binding signal was 1.42 fold enrichment (6-mer frequency, TF over GST control) with FLI1; 1.39 fold enrichment (6-mer frequency, TF over GST control) in the assay with ELK1; 1.39 fold enrichment (6-mer frequency, TF over GST control) in the assay with GABPA; 1.3 fold enrichment (6-mer frequency, TF over GST control) with ERG; 1.3 fold enrichment (6-mer frequency, TF over GST control) in the assay with ELF1; 1.46 fold enrichment (6-mer frequency, TF over GST control) in the assay with EHF. The binding signal with SPI1 is 1.34 fold enrichment (6-mer frequency, TF over GST control); with SPIB, 1.44 fold enrichment (6-mer frequency, TF over GST control); in the assay with ELK3, 1.39 fold enrichment (6-mer frequency, TF over GST control).

Take CTAAGA: the binding signal with FLI1 was 1.21 fold enrichment (6-mer frequency, TF over GST control); in the assay with ELK1, 1.22 fold enrichment (6-mer frequency, TF over GST control); with GABPA it was 1.16 fold enrichment (6-mer frequency, TF over GST control); in the assay with ERG, 1.17 fold enrichment (6-mer frequency, TF over GST control); in the assay with ELF1, 1.18 fold enrichment (6-mer frequency, TF over GST control); in the assay with EHF, 1.26 fold enrichment (6-mer frequency, TF over GST control). Moreover, the binding signal with SPI1 was 1.15 fold enrichment (6-mer frequency, TF over GST control); with SPIB, 1.24 fold enrichment (6-mer frequency, TF over GST control); with ELK3 it was 1.18 fold enrichment (6-mer frequency, TF over GST control).

For CGATGG, the binding signal is 1.36 fold enrichment (6-mer frequency, TF over GST control) in the assay with FLI1; 1.4 fold enrichment (6-mer frequency, TF over GST control) in the assay with ELK1; 1.36 fold enrichment (6-mer frequency, TF over GST control) with GABPA; 1.34 fold enrichment (6-mer frequency, TF over GST control) in the assay with ERG; 1.32 fold enrichment (6-mer frequency, TF over GST control) in the assay with ELF1; 1.24 fold enrichment (6-mer frequency, TF over GST control) in the assay with EHF. The binding signal in the assay with SPI1 was 1.41 fold enrichment (6-mer frequency, TF over GST control); with SPIB it was 1.58 fold enrichment (6-mer frequency, TF over GST control); in the assay with ELK3 it was 1.4 fold enrichment (6-mer frequency, TF over GST control).
